For one sequence, binding signal results are on record in paper PMC7862700, “An all-to-all approach to the identification of sequence-specific readers for epigenetic DNA modifications on cytosine”.

What all share (assay): DAPPL (digital affinity profiling via proximity ligation, sequencing); 10 mM Tris-HCl pH 7.5, 50 mM NaCl, 1 mM DTT, 4% glycerol, room temperature, 30 min; GST-TFs on glutathione beads, 16-mer random dsDNA library, 0.1% formaldehyde crosslink after washing; high values mean tight binding
One experiment has as its target T1, FLI1 (Homo sapiens, UniProt Q01543 1-452).
T1 sequence: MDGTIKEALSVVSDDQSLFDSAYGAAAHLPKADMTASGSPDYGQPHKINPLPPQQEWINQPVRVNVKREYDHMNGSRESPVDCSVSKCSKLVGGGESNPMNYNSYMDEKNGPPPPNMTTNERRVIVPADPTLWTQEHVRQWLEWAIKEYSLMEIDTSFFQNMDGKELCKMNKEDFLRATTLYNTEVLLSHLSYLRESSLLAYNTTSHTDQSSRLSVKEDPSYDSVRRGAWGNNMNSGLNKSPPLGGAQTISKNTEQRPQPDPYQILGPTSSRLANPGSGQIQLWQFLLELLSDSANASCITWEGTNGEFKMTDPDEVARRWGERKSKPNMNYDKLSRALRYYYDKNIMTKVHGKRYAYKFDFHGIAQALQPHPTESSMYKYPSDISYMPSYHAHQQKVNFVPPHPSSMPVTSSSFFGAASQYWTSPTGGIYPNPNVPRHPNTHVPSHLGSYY
The conditions noted are these: protein: recombinant; tags: N-terminal GST; dsDNA, one strand shown. Summed up: (§1)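 Sequencing on an Illumina NextSeq500 followed washing, crosslinking with 0.1% formaldehyde, proximity ligation (BsaI/T4 ligase, 1 h, 37 °C) and PCR amplification of pools that had been incubated for 30 min at room temperature with 200 nmole of a random double-stranded 16-mer DNA library in Tris/NaCl/DTT/glycerol buffer. Each pool held DNA-barcoded human transcription factors, expressed in yeast as GST fusions and captured on glutathione beads, plus a tag-only sample. Binding signal is a hexamer's read frequency for a factor divided by its frequency in the tag-only sample.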

For the next experiment, the target named is T2, ELK1 (Homo sapiens, UniProt P19419 1-428).
T2 sequence: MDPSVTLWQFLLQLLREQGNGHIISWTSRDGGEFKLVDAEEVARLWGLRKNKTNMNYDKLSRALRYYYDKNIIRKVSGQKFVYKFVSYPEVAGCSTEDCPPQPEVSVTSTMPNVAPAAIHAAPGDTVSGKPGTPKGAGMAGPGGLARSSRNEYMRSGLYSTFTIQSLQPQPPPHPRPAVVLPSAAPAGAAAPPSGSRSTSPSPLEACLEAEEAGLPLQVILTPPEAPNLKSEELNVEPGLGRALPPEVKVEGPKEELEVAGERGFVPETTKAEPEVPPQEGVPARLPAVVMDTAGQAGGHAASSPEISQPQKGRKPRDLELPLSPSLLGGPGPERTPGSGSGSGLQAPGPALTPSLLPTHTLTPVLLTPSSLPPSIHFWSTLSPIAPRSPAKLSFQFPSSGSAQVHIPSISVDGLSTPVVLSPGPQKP
The settings on record: protein: recombinant; tags: N-terminal GST; dsDNA, one strand shown. Summed up: as §1

Another experiment concerns the target T3, GABPA (Homo sapiens, UniProt Q06546 1-454).
T3 sequence: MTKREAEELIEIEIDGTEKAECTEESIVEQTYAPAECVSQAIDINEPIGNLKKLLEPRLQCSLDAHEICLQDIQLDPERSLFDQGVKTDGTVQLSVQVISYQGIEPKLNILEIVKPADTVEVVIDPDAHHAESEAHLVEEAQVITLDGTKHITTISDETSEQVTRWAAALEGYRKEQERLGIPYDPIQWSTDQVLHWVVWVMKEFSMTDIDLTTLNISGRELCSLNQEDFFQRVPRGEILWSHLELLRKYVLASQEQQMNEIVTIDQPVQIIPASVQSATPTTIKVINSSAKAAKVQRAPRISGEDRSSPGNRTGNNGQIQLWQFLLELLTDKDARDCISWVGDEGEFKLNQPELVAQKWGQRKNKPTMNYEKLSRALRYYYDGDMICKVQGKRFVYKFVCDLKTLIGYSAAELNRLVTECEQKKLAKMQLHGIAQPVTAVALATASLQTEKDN
The settings on record: protein: recombinant; tags: N-terminal GST; dsDNA, one strand shown. Summed up:
as §1

The target in another experiment is T4, ERG (Homo sapiens, UniProt P11308 1-479).
T4 sequence: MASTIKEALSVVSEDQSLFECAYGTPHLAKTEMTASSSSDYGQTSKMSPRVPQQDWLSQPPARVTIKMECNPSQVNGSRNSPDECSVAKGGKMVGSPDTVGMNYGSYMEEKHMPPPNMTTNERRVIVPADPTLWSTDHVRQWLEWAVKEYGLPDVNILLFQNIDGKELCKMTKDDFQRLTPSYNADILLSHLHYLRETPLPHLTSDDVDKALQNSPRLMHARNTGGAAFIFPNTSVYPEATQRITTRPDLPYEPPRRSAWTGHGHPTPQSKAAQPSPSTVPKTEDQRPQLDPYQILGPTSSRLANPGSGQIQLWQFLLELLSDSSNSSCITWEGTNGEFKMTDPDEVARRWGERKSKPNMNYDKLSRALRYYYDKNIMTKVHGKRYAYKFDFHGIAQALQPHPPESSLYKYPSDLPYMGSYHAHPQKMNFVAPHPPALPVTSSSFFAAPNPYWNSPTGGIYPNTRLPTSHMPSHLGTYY
The settings on record: protein: recombinant; tags: N-terminal GST; dsDNA, one strand shown. The method in brief: as §1

Another experiment deals with ELF1 (Homo sapiens, UniProt P32519 1-619). The conditions noted are these: protein: recombinant; tags: N-terminal GST; dsDNA, one strand shown. Summed up: as §1
ELF1, sequence (P32519 whole entry): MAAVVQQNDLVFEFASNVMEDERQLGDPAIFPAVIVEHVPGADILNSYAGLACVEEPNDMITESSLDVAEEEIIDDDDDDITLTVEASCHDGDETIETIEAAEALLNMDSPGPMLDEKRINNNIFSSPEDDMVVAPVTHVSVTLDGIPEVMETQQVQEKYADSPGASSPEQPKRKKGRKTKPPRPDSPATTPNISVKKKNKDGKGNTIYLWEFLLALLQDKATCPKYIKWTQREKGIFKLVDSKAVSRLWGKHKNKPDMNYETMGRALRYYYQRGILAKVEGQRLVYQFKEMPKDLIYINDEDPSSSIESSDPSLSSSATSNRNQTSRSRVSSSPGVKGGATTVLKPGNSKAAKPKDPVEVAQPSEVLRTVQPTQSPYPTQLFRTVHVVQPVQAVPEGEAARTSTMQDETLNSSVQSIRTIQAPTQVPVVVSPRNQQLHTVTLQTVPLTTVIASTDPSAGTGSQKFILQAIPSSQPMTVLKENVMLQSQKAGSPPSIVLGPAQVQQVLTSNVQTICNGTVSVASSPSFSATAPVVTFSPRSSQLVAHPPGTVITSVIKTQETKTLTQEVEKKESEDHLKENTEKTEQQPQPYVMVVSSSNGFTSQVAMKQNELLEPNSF
The next experiment concerns the target T5, EHF (Homo sapiens, UniProt Q9NZC4 1-300).
T5 sequence: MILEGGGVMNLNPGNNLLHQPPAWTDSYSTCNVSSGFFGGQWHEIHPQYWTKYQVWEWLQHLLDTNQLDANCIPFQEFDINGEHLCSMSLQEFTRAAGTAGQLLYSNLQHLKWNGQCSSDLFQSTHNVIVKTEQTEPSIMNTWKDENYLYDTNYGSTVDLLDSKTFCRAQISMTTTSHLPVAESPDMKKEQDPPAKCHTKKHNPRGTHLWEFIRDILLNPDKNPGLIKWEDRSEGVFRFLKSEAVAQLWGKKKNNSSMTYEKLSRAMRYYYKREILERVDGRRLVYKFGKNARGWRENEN
The settings on record: protein: recombinant; tags: N-terminal GST; dsDNA, one strand shown. Summed up: as §1

A further experiment concerns the target SPI1 (Homo sapiens, UniProt P17947 1-270). The conditions noted are these: protein: recombinant; tags: N-terminal GST; dsDNA, one strand shown. Summed up: as §1
Another experiment concerns the target SPIB (Homo sapiens, UniProt Q01892 1-262). The conditions noted are these: protein: recombinant; tags: N-terminal GST; dsDNA, one strand shown. Summed up:
as §1

A further experiment deals with T6, FEV (Homo sapiens, UniProt Q99581 1-238).
T6 sequence: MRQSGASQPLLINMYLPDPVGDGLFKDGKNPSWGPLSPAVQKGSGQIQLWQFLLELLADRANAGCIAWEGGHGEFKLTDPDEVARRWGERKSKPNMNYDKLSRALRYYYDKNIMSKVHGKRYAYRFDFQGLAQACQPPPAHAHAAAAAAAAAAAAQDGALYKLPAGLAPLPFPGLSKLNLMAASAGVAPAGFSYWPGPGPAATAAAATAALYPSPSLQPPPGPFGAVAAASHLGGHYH
The settings on record: protein: recombinant; tags: N-terminal GST; dsDNA, one strand shown. The method in brief:
as §1

A further experiment deals with ETV5 (Homo sapiens, UniProt P41161 1-510). The conditions noted are these: protein: recombinant; tags: N-terminal GST; dsDNA, one strand shown. Summed up:
as §1

The target of a further experiment is HSF1 (Homo sapiens, UniProt Q00613 1-529). The settings on record: protein: recombinant; tags: N-terminal GST; chain copies: 3; dsDNA, one strand shown. Summed up:
as §1

Another experiment concerns the target T7, SPIC (Homo sapiens, UniProt Q8N5J4 1-248).
T7 sequence: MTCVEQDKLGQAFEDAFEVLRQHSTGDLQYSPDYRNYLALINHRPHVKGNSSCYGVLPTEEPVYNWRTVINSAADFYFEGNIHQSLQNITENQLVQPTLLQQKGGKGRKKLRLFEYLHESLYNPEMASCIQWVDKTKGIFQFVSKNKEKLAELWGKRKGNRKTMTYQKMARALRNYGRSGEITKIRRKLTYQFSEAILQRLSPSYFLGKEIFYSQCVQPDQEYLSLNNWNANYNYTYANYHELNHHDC
The settings on record: protein: recombinant; tags: N-terminal GST; dsDNA, one strand shown. The method in brief:
as §1

In the next experiment the target is ELF4 (Homo sapiens, UniProt Q99607 1-663). The conditions noted are these: protein: recombinant; tags: N-terminal GST; dsDNA, one strand shown. Summed up:
as §1

In the next experiment the target is T8, ELK4 (Homo sapiens, UniProt P28324-2 1-405).
T8 sequence: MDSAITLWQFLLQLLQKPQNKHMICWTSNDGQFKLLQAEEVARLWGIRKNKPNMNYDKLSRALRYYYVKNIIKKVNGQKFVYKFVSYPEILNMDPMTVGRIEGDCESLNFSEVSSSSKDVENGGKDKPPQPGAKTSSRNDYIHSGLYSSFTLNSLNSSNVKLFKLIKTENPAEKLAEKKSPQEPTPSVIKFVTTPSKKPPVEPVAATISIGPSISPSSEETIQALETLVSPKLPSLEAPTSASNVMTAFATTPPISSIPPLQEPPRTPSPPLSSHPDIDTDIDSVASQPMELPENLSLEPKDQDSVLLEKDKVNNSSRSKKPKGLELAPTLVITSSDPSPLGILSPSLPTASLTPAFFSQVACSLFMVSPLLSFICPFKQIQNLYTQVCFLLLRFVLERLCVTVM
The settings on record: protein: recombinant; tags: N-terminal GST; dsDNA, one strand shown. The method in brief: as §1

A further experiment deals with T9, ETV2 (Homo sapiens, UniProt O00321 1-342).
T9 sequence: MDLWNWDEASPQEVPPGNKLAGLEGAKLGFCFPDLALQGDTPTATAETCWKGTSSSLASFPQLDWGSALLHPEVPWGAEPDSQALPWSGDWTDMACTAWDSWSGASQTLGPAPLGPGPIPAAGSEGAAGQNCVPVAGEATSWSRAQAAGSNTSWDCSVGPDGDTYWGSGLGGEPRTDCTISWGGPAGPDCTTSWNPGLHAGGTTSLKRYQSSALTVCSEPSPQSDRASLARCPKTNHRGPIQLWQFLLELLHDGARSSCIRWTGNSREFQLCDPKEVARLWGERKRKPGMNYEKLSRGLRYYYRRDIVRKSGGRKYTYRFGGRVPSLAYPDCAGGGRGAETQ
The settings on record: protein: recombinant; tags: N-terminal GST; dsDNA, one strand shown. Summed up: as §1

The target in another experiment is T10, ELF3 (Homo sapiens, UniProt P78545 1-371).
T10 sequence: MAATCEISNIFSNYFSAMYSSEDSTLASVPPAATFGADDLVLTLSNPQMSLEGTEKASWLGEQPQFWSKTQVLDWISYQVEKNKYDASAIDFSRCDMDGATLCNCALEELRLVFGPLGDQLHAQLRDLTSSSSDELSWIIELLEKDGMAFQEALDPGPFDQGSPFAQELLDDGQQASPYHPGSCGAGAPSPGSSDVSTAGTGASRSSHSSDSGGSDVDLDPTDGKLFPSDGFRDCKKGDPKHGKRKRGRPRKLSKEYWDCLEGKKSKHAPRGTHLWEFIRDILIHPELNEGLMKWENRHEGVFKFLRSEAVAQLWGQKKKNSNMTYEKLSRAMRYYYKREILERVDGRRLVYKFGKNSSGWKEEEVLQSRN
The settings on record: protein: recombinant; tags: N-terminal GST; dsDNA, one strand shown. Summed up:
as §1

For another experiment, the target named is CRX (Homo sapiens, UniProt O43186 1-299). The conditions noted are these: protein: recombinant; tags: N-terminal GST; dsDNA, one strand shown. Summed up:
as §1

Another experiment deals with ETV1 (Homo sapiens, UniProt P50549 1-477). The conditions noted are these: protein: recombinant; tags: N-terminal GST; dsDNA, one strand shown. The method in brief:
as §1

ETV5, sequence (P41161 whole entry): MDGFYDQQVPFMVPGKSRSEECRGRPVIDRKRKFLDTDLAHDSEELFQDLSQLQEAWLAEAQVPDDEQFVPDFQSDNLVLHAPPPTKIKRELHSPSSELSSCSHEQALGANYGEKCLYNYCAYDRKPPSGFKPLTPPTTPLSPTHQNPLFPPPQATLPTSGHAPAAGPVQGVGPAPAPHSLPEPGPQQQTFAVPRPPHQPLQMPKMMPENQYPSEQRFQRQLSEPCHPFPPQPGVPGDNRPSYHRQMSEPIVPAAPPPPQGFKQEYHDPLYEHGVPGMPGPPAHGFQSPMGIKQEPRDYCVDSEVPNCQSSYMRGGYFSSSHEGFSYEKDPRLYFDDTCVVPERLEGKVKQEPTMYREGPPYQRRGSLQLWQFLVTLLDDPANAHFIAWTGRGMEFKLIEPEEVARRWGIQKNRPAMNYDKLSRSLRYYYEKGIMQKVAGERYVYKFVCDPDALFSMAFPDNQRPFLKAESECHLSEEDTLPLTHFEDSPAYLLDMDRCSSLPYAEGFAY
SPIB, sequence (Q01892 whole entry): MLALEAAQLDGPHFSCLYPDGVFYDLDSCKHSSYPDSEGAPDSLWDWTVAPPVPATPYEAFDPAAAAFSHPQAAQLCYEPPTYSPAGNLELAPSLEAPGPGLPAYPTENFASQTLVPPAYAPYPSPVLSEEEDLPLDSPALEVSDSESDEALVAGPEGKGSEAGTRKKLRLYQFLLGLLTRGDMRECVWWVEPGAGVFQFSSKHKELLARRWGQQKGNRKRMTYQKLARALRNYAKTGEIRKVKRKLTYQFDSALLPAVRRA
ETV1, sequence (P50549 whole entry): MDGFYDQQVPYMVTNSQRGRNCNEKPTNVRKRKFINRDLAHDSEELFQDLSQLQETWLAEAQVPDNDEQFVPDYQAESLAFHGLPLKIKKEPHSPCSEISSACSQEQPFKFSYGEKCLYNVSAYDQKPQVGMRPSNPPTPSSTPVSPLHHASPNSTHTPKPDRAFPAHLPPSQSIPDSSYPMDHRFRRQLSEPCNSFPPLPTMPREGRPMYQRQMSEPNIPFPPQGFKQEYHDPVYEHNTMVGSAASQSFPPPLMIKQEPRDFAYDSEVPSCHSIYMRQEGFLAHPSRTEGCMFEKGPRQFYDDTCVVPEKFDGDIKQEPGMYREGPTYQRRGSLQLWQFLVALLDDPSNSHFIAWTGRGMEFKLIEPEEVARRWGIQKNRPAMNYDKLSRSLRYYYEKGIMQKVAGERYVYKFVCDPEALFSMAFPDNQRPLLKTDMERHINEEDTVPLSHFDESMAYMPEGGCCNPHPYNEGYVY
HSF1, sequence (Q00613 whole entry): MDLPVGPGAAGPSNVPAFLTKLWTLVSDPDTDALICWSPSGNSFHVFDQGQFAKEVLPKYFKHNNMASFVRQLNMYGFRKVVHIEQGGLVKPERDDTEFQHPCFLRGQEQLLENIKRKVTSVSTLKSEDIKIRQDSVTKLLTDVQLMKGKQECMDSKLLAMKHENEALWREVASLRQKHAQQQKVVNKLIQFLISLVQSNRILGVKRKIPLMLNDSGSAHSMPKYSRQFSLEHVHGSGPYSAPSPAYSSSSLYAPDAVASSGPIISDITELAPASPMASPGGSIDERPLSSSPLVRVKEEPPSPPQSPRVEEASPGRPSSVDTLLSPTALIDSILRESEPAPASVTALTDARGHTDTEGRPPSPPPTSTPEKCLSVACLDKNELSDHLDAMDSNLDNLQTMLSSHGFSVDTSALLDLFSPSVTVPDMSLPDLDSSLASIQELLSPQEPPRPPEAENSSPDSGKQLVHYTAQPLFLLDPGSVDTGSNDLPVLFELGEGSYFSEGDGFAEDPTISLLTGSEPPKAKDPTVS
ELF4, sequence (Q99607 whole entry): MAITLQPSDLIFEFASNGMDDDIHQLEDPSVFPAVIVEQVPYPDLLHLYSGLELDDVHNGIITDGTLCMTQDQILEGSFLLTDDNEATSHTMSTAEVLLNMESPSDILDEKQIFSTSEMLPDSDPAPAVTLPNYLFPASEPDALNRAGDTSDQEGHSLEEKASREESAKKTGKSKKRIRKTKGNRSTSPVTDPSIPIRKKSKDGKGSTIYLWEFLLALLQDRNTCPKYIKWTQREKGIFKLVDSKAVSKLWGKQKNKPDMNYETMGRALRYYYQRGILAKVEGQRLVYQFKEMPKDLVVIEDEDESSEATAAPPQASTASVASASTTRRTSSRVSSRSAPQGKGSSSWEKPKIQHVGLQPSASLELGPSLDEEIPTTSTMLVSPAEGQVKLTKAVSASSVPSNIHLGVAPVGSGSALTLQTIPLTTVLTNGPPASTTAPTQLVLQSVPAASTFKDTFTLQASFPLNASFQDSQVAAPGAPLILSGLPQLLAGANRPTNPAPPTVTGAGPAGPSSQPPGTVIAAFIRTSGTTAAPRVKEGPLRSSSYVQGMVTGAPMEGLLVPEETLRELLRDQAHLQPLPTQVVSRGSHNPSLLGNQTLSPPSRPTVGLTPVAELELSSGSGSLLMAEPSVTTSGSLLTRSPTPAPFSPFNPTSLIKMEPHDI
CRX, sequence (O43186 whole entry): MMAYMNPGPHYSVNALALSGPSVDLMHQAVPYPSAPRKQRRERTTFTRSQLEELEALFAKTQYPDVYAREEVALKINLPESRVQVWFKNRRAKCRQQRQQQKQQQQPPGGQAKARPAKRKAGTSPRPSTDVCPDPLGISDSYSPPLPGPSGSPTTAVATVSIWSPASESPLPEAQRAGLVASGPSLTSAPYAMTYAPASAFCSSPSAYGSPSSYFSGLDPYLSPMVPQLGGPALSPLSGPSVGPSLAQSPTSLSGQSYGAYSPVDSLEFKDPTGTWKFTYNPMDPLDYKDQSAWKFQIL

Consider TCACTA, for which the binding signal with FLI1 is 1.21 fold enrichment (6-mer frequency, TF over GST control); with ELK1, 1.22 fold enrichment (6-mer frequency, TF over GST control); with GABPA it was 1.17 fold enrichment (6-mer frequency, TF over GST control); with ERG, 1.17 fold enrichment (6-mer frequency, TF over GST control); with ELF1, 1.21 fold enrichment (6-mer frequency, TF over GST control); with EHF, 1.17 fold enrichment (6-mer frequency, TF over GST control). In addition, the binding signal in the experiment with SPI1 is 1.23 fold enrichment (6-mer frequency, TF over GST control); in the experiment with SPIB it was 1.25 fold enrichment (6-mer frequency, TF over GST control); with FEV, 1.11 fold enrichment (6-mer frequency, TF over GST control); with ETV5, 1.06 fold enrichment (6-mer frequency, TF over GST control); with HSF1, 1.16 fold enrichment (6-mer frequency, TF over GST control); in the experiment with SPIC, 1.16 fold enrichment (6-mer frequency, TF over GST control). In addition, the binding signal with ELF4 is 1.12 fold enrichment (6-mer frequency, TF over GST control); in the experiment with ELK4 it was 1.28 fold enrichment (6-mer frequency, TF over GST control); with ETV2, 1.18 fold enrichment (6-mer frequency, TF over GST control); with ELF3 it was 1.19 fold enrichment (6-mer frequency, TF over GST control); with CRX, 1.27 fold enrichment (6-mer frequency, TF over GST control); with ETV1, 1.06 fold enrichment (6-mer frequency, TF over GST control).
